Screening data: PubChem BioAssay, National Center for Advancing Translational Sciences (NCATS)
An excerpt weighted towards active compounds, which were near 11% of everything screened.
G9a block = G9a (human) methyltransferase inhibition; Q96KQ7; G9a H3K9 monomethylation, AlphaScreen, 2 h; Potency, µM (highest dose often 102 µM), for inactives: top-dose activity, negative = inhibition, usual class: inhibitors; actives 8.8% (n = 350,000); also: % is scaled to controls: 0 for no effect and ±100 for the full control effect; nearly all actives have a fitted effect of over 75% in size
Target sequence (Q96KQ7 913-1193 limits assumed): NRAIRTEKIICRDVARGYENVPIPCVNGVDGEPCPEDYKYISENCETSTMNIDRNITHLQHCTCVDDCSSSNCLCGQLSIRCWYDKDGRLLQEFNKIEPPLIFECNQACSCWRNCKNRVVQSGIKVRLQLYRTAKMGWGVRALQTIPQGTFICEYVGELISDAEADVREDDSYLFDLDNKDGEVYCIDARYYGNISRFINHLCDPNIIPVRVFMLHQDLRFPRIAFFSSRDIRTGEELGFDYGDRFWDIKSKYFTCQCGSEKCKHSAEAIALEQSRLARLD
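AlphaScreen read-out: biotin-H3K9 peptide (500 nM) methylation by 20 nM enzyme with 20 uM SAM, 2 h at room temperature after 15 min compound preincubation; anti-monomethyl H3K9 antibody plus donor/acceptor beads, 10 min dark.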
HP1b chromo inh = blocks HP1-beta chromodomain binding to methylated histone tails; Potency, µM (highest dose often 114 µM), for the others: at the highest dose activity change, negative = inhibition, most hits filed as inhibitors; actives 0.56% (n = 390,000); AlphaScreen HP1-beta / biotin-H3K9me3 peptide binding; P83916; also: nearly all actives have a fitted effect of over 70% in size
Target sequence (P83916 whole entry, looked up): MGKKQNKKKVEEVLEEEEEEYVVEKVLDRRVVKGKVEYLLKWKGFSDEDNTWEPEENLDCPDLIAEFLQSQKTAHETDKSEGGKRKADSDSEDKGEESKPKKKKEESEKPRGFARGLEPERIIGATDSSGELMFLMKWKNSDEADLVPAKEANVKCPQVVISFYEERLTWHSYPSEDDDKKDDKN
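AlphaScreen: HP1-beta (50 nM) preformed 30 min with biotin-H3(1-18)K9me3 peptide (50 nM) in PBS pH 7.4, 0.01% Tween-20. Compound added for 30 min at RT, then streptavidin donor/nickel chelate acceptor beads (10 ug/mL) for 30 min.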
VDR inhibitor = inhibitors of human vitamin D receptor. P11473. VDR-SRC2-3 peptide fluorescence polarization, 2 h. Potency, µM, for the others: max response, negative = inhibition, hits mostly inhibitors. actives 0.93% (n = 400,000). AID 504847; also: % is scaled to controls: 0 for no effect and ±100 for the full control effect
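Two reagent solutions held at 4 deg C in the dark were dispensed, compounds pinned at 23 nl, and the mixture incubated 2 h at room temperature. Read-out: fluorescence polarization of VDR–SRC2-3 peptide binding.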
BAZ2B block = inhibitors of human BAZ2B bromodomain; Q9UIF8; AlphaScreen BAZ2B-H3K14Ac peptide displacement; Potency, µM (titrated, usually from 114 µM), for the others: top-dose activity change, negative = inhibition, usual class: inhibitors; actives 4.4% (n = 360,000); also: % is scaled to controls: 0 for no effect and ±100 for the full control effect; nearly all actives have a fitted effect of over 60% in size
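Compounds, titrated to a top concentration of 110 uM, were incubated 30 min at room temperature with preformed BAZ2B/acetyl-K14 H3 peptide complex (50 nM each). Proximity signal was measured by AlphaScreen after 20 min with beads.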
JMJD2A Tudor inh = inhibitors of human JMJD2A Tudor domain; O75164; AlphaScreen JMJD2A-Tudor / H3K4me3 peptide binding; Potency, µM (highest dose often 114 µM), for the others: at the highest dose activity change, negative = inhibition, usual class: inhibitors; actives 4.4% (n = 390,000); AID 504339; also: % is scaled to controls: 0 for no effect and ±100 for the full control effect; nearly all actives have a fitted effect of over 50% in size
PLK1 PBD block = PLK1 (human) polo-box domain binding inhibition | Potency, µM, for the others: max response, negative = inhibition, usual class: inhibitors | actives 2.8% (n = 360,000) | Plk1 PBD binding of FITC phosphopeptide, fluorescence polarization | P53350 | AID 720504; also: series mostly up to about 57 µM; % is scaled to controls: 0 for no effect and ±100 for the full control effect; nearly all actives have a fitted effect of over 65% in size
Active calls of the source: *; ? = inconclusive; · = no result given; ! = a repeat was not active; [ ] = dose if it differs, or a comment. Calls follow the shape of the dose curve; as a rule, active = well fitted curve in the direction sought with a large enough effect; inconclusive = small, poorly fitted or top-dose-only effect, or another doubt; inactive = no such curve, though single readings can be large; an effect the other way counts as inactive or inconclusive. Potency is read from the fitted curve at half-maximal effect.

SMILES | G9a block | HP1b chromo inh | VDR inhibitor | BAZ2B block | JMJD2A Tudor inh | PLK1 PBD block
Cc1ccc(S(=O)(=O)Nc2ccccc2)cc1[N+](=O)[O-] | · | 24% | -22% | · | -22% | 7%
Cc1ccc(CNC(=O)c2cn(C)c(=O)c3c2c2ccccc2n3C)o1 | 1%[12.7 µM] | -9% | -9% | 5% | -19% | -11%
CCCC(=O)NC(C)c1nc2ccccc2[nH]1 (stereo not drawn) | -6%[59 µM] | 49% | -12% | 11% | -12% | -1%
COc1ccccc1CCNC(=O)CC1C(=O)NCCN1CCCc1ccccc1 (stereo not drawn) | -1% | 21% | -4% | 4% | -30% | -15%
CCOc1nc(Nc2ccc(OC)cc2)nc(OCC)n1 | 15%[59 µM] | -73% | 4% | 1% | 79µM* | -8%
c1ccc(CN2CCN(c3nc4ccccc4s3)CC2)cc1 | 1% | 28% | -15% | 1% | -11% | -11%
COc1ccc(-c2[nH]c(-c3cccc(OC)c3)nc2SCC(=O)NC2CCCC2)cc1 | 79µM*! | 18% | 3% | ? | ? | -7%
O=C(COC(=O)c1cc(Br)ccc1O)NNC(=O)c1cccs1 | 19%[12.7 µM] | 10% | -18% | 5% | -15% | -8%
COc1cc2c(cc1OC)C1=C(C#N)CC/C(=N\S(=O)(=O)c3ccccc3)N1CC2 | 79µM* | 29% | 0% | -5% | -30% | 1%
CCN(CC)C(=O)c1sc2nc(-c3ccc(OC)cc3)cn2c1C | ? | -4% | -8% | -39% | -19% | 4%
O=C1C(=Cc2cn(-c3ccccc3)nc2-c2ccc(OCc3ccccc3F)cc2)SC(=S)N1CCS(=O)(=O)O | · | · | · | · | · | 9.5µM*
CCOC(=O)C1=C(C)N=c2s/c(=C\c3ccc(OCC(=O)O)c(OC)c3)c(=O)n2C1c1ccc(OC)cc1 (stereo not drawn) | 56µM* | 8% | ? | 79µM* | 79µM* | -23%
CCC1CCC2(CC1)NNC(=S)NN2 | 2µM* | -66% | -29% | ? | 50µM* | -20%
Cc1cccc(CSc2nc(-c3cccs3)ccc2C#N)c1 | 228%[59 µM] | 133% | -5% | 116% | 120% | ·
O=C(CN1CCN(Cc2ccccc2)CC1)N/N=C\C=C/c1ccco1 | ? | 18% | -17% | 2% | -12% | -19%
CC(C)[C@@H]1Cc2[nH]c(=O)[nH]c(=O)c2[C@H](c2ccc(F)cc2)O1 | · | · | · | · | · | 0%
O=C(Cc1cccs1)Nc1ccc(C(=O)O)cc1 | -13% | 57% | -13% | 66% | -10% | -8%
CN1CC(=O)N(CC(=O)Nc2ccc(OC(F)(F)F)cc2)c2ccccc2C1=O | -4%[59 µM] | 6% | 3% | 0% | -12% | ·
Cc1ccc(CNC(=O)Cc2nc3nc(C)cc(C)n3n2)cc1 | 24%[59 µM] | 40% | -2% | 11% | 5% | 0%
CCn1nc(C)c(/C=C2\CCCC3=C2OC(N)=C(C#N)C3c2c(C)nn(CC)c2C)c1C (stereo not drawn) | 50µM* | · | · | -8% | · | ·
CCOC(=O)c1ccc(NC(=O)CN2C(=O)CSCC2=O)cc1 | ? | 36% | 16% | 2% | -16% | -12%
CNC(=O)/C(C#N)=C/c1c(N(Cc2ccccc2)Cc2ccccc2)nc2c(C)cccn2c1=O | 79µM* | -22% | -19% | ? | ? | -29%
O=C(NCc1n[nH]c(=S)n1-c1cccc(Cl)c1)c1ccc(S(=O)(=O)N2CCCCC2)cc1 | 3.2µM* | 21% | 3% | 16% | -31% | -8%
COc1cc(NC(=O)Nc2cccn3nc(COCCO)nc23)cc(OC)c1OC | · | · | · | · | · | 4%
O=C(CN1CCN(S(=O)(=O)c2ccc(Cl)cc2)CC1)NCC1(N2CCOCC2)CCCCC1 | -10%[12.7 µM] | 28% | -9% | 0% | -17% | -9%
SMILES | G9a block | HP1b chromo inh | VDR inhibitor | BAZ2B block | JMJD2A Tudor inh | PLK1 PBD block
CC(=O)N1c2ccc(Cl)cc2C2C=CCC2C1c1cccc2ccccc12 (stereo not drawn) | 13µM* | 4% | ? | -33% | -35% | -5%
CCOc1ccc(NC(=O)c2ccc3nc(C(C)C)oc3c2)cc1 | 5%[59 µM] | 28%[57 µM] | 13% | -11% | -4% | ·
Cc1ccc(CCC(=O)Nc2ccc(S(N)(=O)=O)cc2)o1 | 2.2µM* | 13% | 8% | 15% | -10% | -18%
CCc1nnc(NC(=O)CN2CCN(c3cccc(OC)c3)CC2)s1 | 14µM* | 14% | 3% | -10% | -23% | -8%
COc1ccc(Br)cc1C(=O)Nc1ccc(N2CCCC2)cc1 | · | ? | -7% | 22µM* | ? | -5%
O=C(CCc1c[nH]c2ccccc12)Nc1ncccc1O | ? | 28% | 5% | 56µM* | -36% | -3%
CNC(=S)N(CCc1c(C)[nH]c2ccc(C)cc12)Cc1cccs1 | 45µM* | -4% | -9% | · | ? | 9%
O=C(Nc1ccc(N2CCOCC2)cc1)c1ccccc1SCC(=O)N1CCCC1 | 7.1µM* | 12% | 12% | -7% | -19% | -28%
Nc1nc(CN2CCN(c3ccc(F)cc3)CC2)nc(N2CCCc3ccccc32)n1 | 40µM* | -9% | 3% | -64% | 50µM* | -4%
CCCC(=O)NNC(=O)CC(=O)Nc1ccccc1C(=O)O | 50µM* | 4%[57 µM] | 5% | -21% | -13% | 2%
Cc1cccc(OCCCCCn2ccnc2)c1 | 32µM* | ? | 1% | 50µM* | 3.2µM* | 4%
COc1ccccc1C(=O)NC(=O)COC(=O)CNC(=O)c1ccc(Cl)cc1Cl | 50µM* | 41% | -10% | 6% | 3% | -1%
COc1ccc(C2=NS(=O)(=O)N(C)C(C(=O)Nc3ccc(OC(F)(F)F)cc3)=C2)cc1 | 14µM* | 5% | 6% | -34% | -33% | ·
Cc1ccccc1NC(=O)COC(=O)CCC(=O)c1cccs1 | 4% | 20% | 11% | 10% | -20% | 1%
O=C1CS/C(=N/N=C2CCCC2)N1 | ? | 27% | -1% | 79µM* | -13% | -9%
COc1ccc(C(=O)c2nc3c(n2O)CCCC3)cc1OC | ? | 1% | 3% | -27% | 50µM* | 2%
COc1cc(/C=N/n2cnnc2)ccc1OC(=O)c1cccnc1 | 4%[12.7 µM] | -7% | ? | 10% | ? | 7.5µM*
O=C(Oc1ccccc1)N1CCC2(CCCN(c3ccc(-c4ccccc4)cc3)C2)CC1 | 0%[12.7 µM] | · | -9% | · | · | ·
COc1ccc([C@]23Cc4cc(C#N)ccc4[C@H](O2)c2c(cc(C)n(Cc4ccccc4)c2=O)O3)cc1 | · | · | · | -1%[22.9 µM] | · | ·
Cc1cc2c(c(=O)n1Cc1ccccc1)C1O[C@](c3ccsc3)(Cc3cc(C#N)ccc31)O2 | 17%[2.33 µM] | · | · | -37%[22.9 µM] | · | ·
O=C(CCCCn1ccc(=O)[nH]c1=O)Nc1ccc(O)c(C(=O)O)c1 | · | 18%[57 µM] | 1% | · | -10% | -1%
CCCCN(C)C/C(O)=C(\C#N)c1nc(-c2ccccc2)cs1 | 40µM* | -3% | -13% | ? | ? | -15%
